# Compounds with a hit are over-represented: about 3.3% of the library has one in this group of screens.
# NOD2 RIPK2 PPI: NOD2-RIPK2 binding disruptors in cells, primary screen, fluorescence, CHO cells, BLA complementation | CCF4 ratio | inhibition, % at 4.98 µM | hit rate 0.38% among 360,000 | AID 624267, 2012; in the data active = inhibition above about 21%;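 note: 0% = vehicle only and 100% = reference blocker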
# rCAG binder-1: binders of r(CAG) RNA repeats, primary screen, biochemical, fluorescence; r(CAG) RNA repeat, TO-PRO-1 dye displacement fluorescence; inhibition, % at 3 µM; hit rate 1.3% among 370,000;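 active = inhibition above the plate cutoff, the mean of all test compounds on that plate plus 3 SD, cut at about 35% in these data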;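 note: 0% = DMSO alone and 100% = 100 µM mitoxantrone as full dye displacement; higher means more dye released from RNA so lower well fluorescence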
# TLR4 MyD88 comp: inhibitors of TLR4-MyD88 association in cells, primary screen, cell-based, HeLa CL3-4, BLA complementation, FRET ratio; Toll-like receptor 4 (Homo sapiens) + Myeloid differentiation primary response protein …; HeLa CL3-4 TLR4/MyD88 BLA complementation; inhibition, % at 8.4 µM; hit rate 0.18% among 200,000; in the data active = inhibition above about 25%;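 note: 0% = vehicle and 100% = reference inhibitor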
# TLR9-MyD88 inh: inhibitors of TLR9-MyD88 association in cells, primary screen, cell-based, CHO, BLA complementation, fluorescence | Toll-like receptor 9 (Homo sapiens) + Myeloid differentiation primary response protein … | CCF4 FRET ratio | inhibition, % at 4.98 µM | hit rate 0.21% among 340,000;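 active = inhibition above the mean over all tested compounds plus 3 SD, cut at about 21% in these data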;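 note: 0% = DMSO only wells and 100% = clavulanate BLA inhibitor control wells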
# PRMT1 FP inh: PRMT1 methyltransferase inhibitors, primary screen, biochemical, fluorescence polarization | inhibition, % at 2.79 µM | hit rate 1.3% among 370,000 | recombinant PRMT1, activity-based probe fluorescence polarization | Protein arginine N-methyltransferase 1 (Homo sapiens), Q99873;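 active = inhibition above about 21% made by adding two undisclosed values, limit read from the data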
# Target sequence (Q99873 whole entry, looked up): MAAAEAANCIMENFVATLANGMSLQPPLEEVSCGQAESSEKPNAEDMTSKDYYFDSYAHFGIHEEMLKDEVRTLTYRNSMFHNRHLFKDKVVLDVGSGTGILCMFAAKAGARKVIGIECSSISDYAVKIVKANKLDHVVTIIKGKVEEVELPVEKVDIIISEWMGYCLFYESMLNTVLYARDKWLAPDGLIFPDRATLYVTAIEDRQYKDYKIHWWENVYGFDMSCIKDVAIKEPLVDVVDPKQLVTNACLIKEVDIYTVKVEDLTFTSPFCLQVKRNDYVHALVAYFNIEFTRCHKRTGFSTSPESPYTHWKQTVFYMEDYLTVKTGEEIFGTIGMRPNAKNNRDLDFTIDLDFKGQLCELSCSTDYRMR
# ABHD5 PLIN5 PPI: ABHD5-PLIN5 interaction inhibitors, primary screen, cell lysate, split luciferase complementation, luminescence; Split G. princeps luciferase complementation, 4 h; inhibition, % at 4 µM; hit rate 0.78% among 360,000;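 active = inhibition above the mean inhibition across every tested compound plus 3 SD, cut at about 22% in these data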;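 note: 0% = DMSO only wells and the 100% control is not disclosed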
# rCAG bind conf: small molecules binding CAG repeat RNA – biochemical, fluorescence, confirmation; shares compounds with rCAG binder-1; r(CAG) RNA repeat, TO-PRO-1 dye displacement fluorescence; inhibition, % at 3 µM; hit rate 70% among 4,300; AID 652065, 2013;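 active = inhibition above a per-plate cutoff, the mean inhibition of sample wells plus 3 SD, cut at about 35% in these data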;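 note: loss of TO-PRO-1 fluorescence as compound displaces dye from 1x1 AA loop RNA; 0% = DMSO only wells and 100% = 100 µM mitoxantrone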
# DNA CAG counter: displacement of TO-PRO-1 from CAG DNA duplex, counter-screen for rCAG RNA repeat binder project, biochemical, fluorescence, TO-PRO-1 dye, d(CAG) DNA oligo | shares compounds with rCAG binder-1 | d(CAG) DNA oligo TO-PRO-1 dye displacement | inhibition, % at 3 µM | hit rate 94% among 4,300 | AID 652068, 2013;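 active = inhibition above its plate's cutoff, the mean test-well inhibition plus 3 SD, cut at about 4.8% in these data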;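 note: 0% = DNA dye mix with DMSO and 100% = 100 µM mitoxantrone; hits displace the dye from DNA and so lower well fluorescence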
# dCAG dye DR: inhibitors of DNA CAG/GTC TO-PRO-1 complex, dose response, counter-screen for rCAG RNA repeat binder project, biochemical, fluorescence, TO-PRO-1 dye. hit rate 20% among 250. IC50, µM. DNA CAG/GTC duplex TO-PRO-1 dye displacement fluorescence. AID 686960, 2013. shares compounds with rCAG binder-1; in the data active = IC50 below about 10 µM
# dCAG TOPRO ctr: TO-PRO-1 dye complex inhibitors on d(CAG) DNA, dose response, counter-screen, biochemical, fluorescence, late stage; shares compounds with rCAG binder-1; d(CAG) DNA duplex TO-PRO-1 dye displacement; IC50, µM; hit rate 80% among 30; AID 720649, 2013
# rCAG binder-2: molecules binding r(CAG) RNA repeats, late stage dose response, late-stage follow-up, biochemical, fluorescence, dose response, powder samples; shares compounds with rCAG binder-1; r(CAG) RNA TO-PRO-1 dye displacement; IC50, µM; hit rate 100% among 30; AID 720651, 2013
# * marks the source's active call; other numbers are inactive results; i = inactive; . = no result shown. Unless noted, the rule behind the calls is not given here.
SMILES,NOD2 RIPK2 PPI,rCAG binder-1,TLR4 MyD88 comp,TLR9-MyD88 inh,PRMT1 FP inh,ABHD5 PLIN5 PPI,rCAG bind conf,DNA CAG counter,others
CC(C)[C@H](Nc1nc(-c2ccccc2)nc2c1oc1ccccc12)C(=O)O,-6,58*,22,-5,0,-6,42*,11*,
CCOc1cc([N+](=O)[O-])cc(/C=C2/NC(=O)N(Cc3ccccc3F)C2=O)c1O,-1,46*,6,-4,6,2,47*,14*,
N=c1c(C(=O)NCc2ccc(F)cc2)cc2c(=O)n3ccccc3nc2n1CC1CCCO1 (centres undefined),-22,6,-15,-14,1,9,.,.,
C=CCc1cc(/C=C2/NC(=O)N(CC)C2=O)cc(OCC)c1OCc1ccc(C(=O)O)cc1,-4,43*,3,11,1,0,41*,10*,
O=C(O)CCC(=O)Nc1ccc(-c2nc3ccc(C(=O)c4ccccc4)cc3[nH]2)cc1,-11,45*,.,-5,-3,0,35*,7.9*,
CCOC(=O)c1sc(N2C(=O)C(O)=C(C(=O)c3ccco3)C2c2ccc(C)o2)nc1C (centres undefined),-10,44*,.,1,19,4,59*,21*,
O=C(CS(=O)(=O)c1ccccc1)CS(=O)(=O)c1ccccc1,.,53*,.,.,-2,.,2,1,
Cc1cc(/C=N/Nc2ccc([N+](=O)[O-])cn2)c(C)n1-c1ccc(C(=O)O)cc1,1,42*,23,6,8,2,32,9.4*,
S=C(NCc1ccc(Cl)cc1Cl)NC1CCCCC1,4,-1,1,9,-1,0,.,.,
O=C(Cc1cccc2ccccc12)Nc1cc(Cl)ccc1C(=O)O,-1,46*,.,-2,0,-7,35*,8.1*,
O=C(O)COc1ccccc1/C=N/NC(=O)CSc1nc2ccccc2n1Cc1ccc(Cl)cc1,3,60*,.,3,0,-3,76*,35*,
CC(=O)c1ccc(NC(=S)NC(=O)/C=C/c2ccco2)cc1,3,21,.,-3,11,7,.,.,
O=C(NC(=S)Nc1ccc(S(=O)(=O)Nc2nccs2)cc1)c1ccccc1F,-4,42*,-3,-1,-6,2,41*,13*,
CC(C)C[C@@H]1COc2cc(Br)ccc2S(=O)(=O)N1Cc1cn(CCC2OCCCO2)nn1,.,4,.,.,6,.,.,.,
N#CC(C#N)=C(Nc1ccc(F)cc1)SCc1cccc(Br)c1,11,47*,-6,-9,-1,8,51*,16*,dCAG dye DR=>30
CC(=O)Nc1ccc(NC(=O)c2cc(-c3ccc(C)c(C)c3O)n[nH]2)cc1,-11,-5,.,10,-4,4,.,.,
Cc1cc2c(c(=O)n1CCCn1ccnc1)C(c1ccco1)C(C#N)=C(N)O2 (centres undefined),13,0,-1,-2,0,13,.,.,
CC(=O)Nc1ccc(S(=O)(=O)Nc2nc3ccccc3nc2Nc2ccc(O)c(C(=O)O)c2)cc1,7,46*,.,-5,5,-4,25,4,
COc1ccccc1-n1c(=O)c(C#N)c(-c2ccc([N+](=O)[O-])cc2)c2cc(C(=O)c3cc(F)ccc3O)cnc21,-5,5,2,-13,0,-4,.,.,
CC(C)(C)S(=O)N1Cc2cc(C(=O)O)nc(-c3cccc(-c4cc5ccccc5o4)c3)c2[C@H]1CCO (some centres undefined),-11,39*,.,.,10,2,35*,13*,
COC(=O)c1c(C)[nH]c(C)c1-c1ccc(C)cc1,-11,43*,2,2,1,-5,2,1,
Cc1cc(NS(=O)(=O)c2ccc(NC(=O)CSc3nnc(-c4ccc(Cl)cc4)n3Cc3ccco3)cc2)nc(C)n1,.,38*,.,.,1,.,41*,14*,
CC(C)C(N)c1csc(NC(=O)Nc2ccccc2C(C)(C)C)n1 (centres undefined),-5,14,.,.,-4,0,.,.,
COc1ccc2nc(-n3c(O)c(C4=c5ccccc5=NC4=O)[nH]c3=S)sc2c1,-7,49*,-9,-3,3,8,94*,78*,
Cc1cc(/C=C2/C(=O)NN(c3ccccc3)C2=O)c(C)n1-c1cccc(O)c1,-10,31,6,3,4,1,.,.,
C[C@@H]1CCN(C2CC2)S(=O)(=O)c2c(cccc2N2CC[C@@H](N(C)C)C2)O1,.,4,.,.,0,.,.,.,
Cc1ccc(-n2[nH]c(C)c(C=Nc3ccc(S(=O)(=O)Nc4nccs4)cc3)c2=O)cc1C,-2,56*,5,-10,2,-1,75*,38*,
O=C(CCN1C(=O)/C(=C/C=C/c2ccccc2)SC1=S)Nc1nccs1,8,4,-7,-2,6,3,.,.,
COc1ccccc1/C=C\C=N\n1c(-c2ccc(Cl)cc2)n[nH]c1=S,-5,13,4,-19,12,-3,.,.,
